# Whole data set: some 33,000 sequences, median “E-score (-0.5 to 0.5)” near -0.0034, cut for the highest 2% near 0.25. The list comes from a sample in which the highest values are over-represented; it also holds similar and randomly drawn sequences.
# Target: T1, Yap3 (UniProt P38749)
# T1 sequence: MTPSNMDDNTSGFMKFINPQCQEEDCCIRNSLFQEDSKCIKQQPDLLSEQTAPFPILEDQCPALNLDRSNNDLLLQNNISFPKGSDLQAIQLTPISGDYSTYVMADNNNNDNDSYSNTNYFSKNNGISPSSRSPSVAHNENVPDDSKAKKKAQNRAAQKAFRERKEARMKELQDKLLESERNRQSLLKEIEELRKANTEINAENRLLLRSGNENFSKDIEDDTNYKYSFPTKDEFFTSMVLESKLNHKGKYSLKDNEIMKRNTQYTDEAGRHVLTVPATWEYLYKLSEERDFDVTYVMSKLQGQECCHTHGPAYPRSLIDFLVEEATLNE
# Assay: PBM E-score (8-mer binding enrichment) (E-score (-0.5 to 0.5)); higher = stronger / more preferred TF binding
# Conditions: protein concentration: 100 nM; construct: GST-full length
# Method: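 Universal 'all 10-mer' protein binding microarrays (Agilent AMADID 015681) probed with GST-tagged S. cerevisiae TFs (full-length or DBD) made by in vitro transcription/translation (PURExpress), about 100-200 nM. Bound TF was detected with fluorescent anti-GST. Each ungapped 8-mer (which stands for itself and its reverse complement) is scored by the PBM enrichment score (E-score), a modified Wilcoxon-Mann-Whitney statistic from -0.5 to +0.5, computed with the Universal PBM Analysis Suite. Scale: above 0.35 generally sequence-specific binding.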
row,Sequence,PBM E-score
1,AAGAAAAT,0.273
2,TCGATTAA,0.308
3,CGCAGGTA,-0.116
4,ATATATGG,0.259
5,AGCTGTCG,-0.197
6,TATATGAA,0.203
7,AATCAACG,0.109
8,CTAGTTAA,0.26
9,AATATATG,0.304
10,ACATTTAA,0.221
11,CATTACGA,0.149
12,GCTTACGA,0.219
13,AATACACA,0.131
14,ACTAATTG,0.167
15,AGTCGCAC,-0.233
16,GTTAATTA,0.262
17,ATTGTTAG,0.153
18,GATCAGAC,-0.0877
19,AAATATGC,0.00442
20,AAATGCCG,0.113
21,ATTCACAG,0.0188
22,GCAAGTCC,-0.203
23,GTTAACAA,0.205
24,AGGTTTCA,0.0131
25,GAAATTAA,0.342

row,Sequence,PBM E-score
1,ATCATCAT,0.139
2,ACATACCC,0.0479
3,AATATTCC,0.281
4,AAATTCGC,0.129
5,GAACGGTA,0.083
6,AGTTTTCC,0.0722
7,AGATCCTA,0.0833
8,GTGTAAGA,-0.0287
9,GATTATGC,0.0614
10,AAAGTACA,0.27
11,CATAAGTC,0.112
12,CGCATATA,0.00761
13,ACCAGGTC,-0.0571
14,GCGACAAA,0.0655
15,CACGAACA,0.192
16,ATTGCTCA,-0.00161
17,AAAAATTA,0.29
18,AACAAATA,0.25
19,AATAAGAT,0.075
20,CCAGATAG,-0.0894
21,GATATGCC,-0.0864
22,CGAGTACG,-0.147
23,GAGAGCGA,-0.166
24,AATATCAA,0.244
25,ATTTATAA,0.273

row,Sequence,PBM E-score
1,ATGCGCAA,0.0772
2,ACTTCATC,0.0677
3,TGTAATAA,0.242
4,AGAGATCA,0.0988
5,CGACCAAA,0.174
6,AACTGGAC,0.0415
7,AATTAGAA,0.0871
8,CTACTTCA,-0.0894
9,AATATTCG,0.223
10,CACCACGG,-0.366
11,CCAATTTA,0.258
12,AAACGGTA,0.301
13,ATAATACA,0.357
14,CCGAGCAA,-0.0253
15,AGAGCCAG,-0.175
16,ATTAATCA,0.287
17,ACTTTATC,0.169
18,AACATCTC,0.08
19,GTACAAGA,0.0226
20,AAAATAGA,0.256
21,ATCATAAT,0.293
22,CTTAGTCA,0.373
23,ATCCATAA,0.258
24,ACATGATC,0.115
25,ATACATAA,0.285

row,Sequence,PBM E-score
1,GGCATATA,0.268
2,CATGTAAC,0.0356
3,AAGAAGCA,0.119
4,ACATATTG,0.11
5,ACATAACT,0.192
6,AATGCACG,-0.00779
7,TCGTCGAA,0.0355
8,CTCATTAA,0.0548
9,CTAATCTA,0.00845
10,AGAAGGTG,0.029
11,AATTACCA,0.256
12,CAAACTCC,-0.0365
13,AATTGGTA,0.158
14,GATTATAA,0.244
15,ACCCAGAA,0.158
16,TACGTAAA,0.319
17,GTTACGAA,0.181
18,CACTGCTA,0.025
19,ACGCCGCG,-0.0869
20,AATGCGCA,0.295
21,ATATTATA,0.186
22,GTATTATA,0.329
23,CATAAGAA,0.21
24,ATTATTGG,0.0681
25,CATTCACG,-0.0375

row,Sequence,PBM E-score
1,CTTATATA,0.315
2,ATTAGACG,0.104
3,CTGACTAC,-0.0607
4,TCCTCTCA,0.0272
5,GTTATGTA,0.151
6,AGCTCTAG,-0.0862
7,CATATTAC,0.282
8,ATACTAAA,0.188
9,ACTAACAG,0.315
10,GGCTTCCC,-0.127
11,AAACTGCT,-0.156
12,AAGAGATT,0.0728
13,TCTCAGCA,0.0139
14,ATTTTTAC,0.0674
15,CGTGGCTC,-0.321
16,AGGCAGAA,-0.0515
17,GAAAGCAC,0.112
18,AAAATTTT,0.246
19,GAAATCCA,0.0886
20,AAAAGGGG,-0.187
21,CTTACTCA,0.164
22,CAGACCTC,-0.181
23,GAACATAA,0.134
24,ATATACAC,0.171
25,ACATAAGA,0.185

row,Sequence,PBM E-score
1,ACAAGGGG,-0.193
2,GATATGAA,0.214
3,GTTACGTA,0.182
4,ATATATGA,0.185
5,ACGCACGC,0.262
6,ATAATGGA,0.188
7,TAGTACTA,0.0913
8,ATGGCCGA,0.0282
9,GAAATCAA,0.0981
10,ACGCACGT,-0.206
11,GCGTGGCC,-0.3
12,CATTTCAA,0.265
13,ATTACAGA,0.11
14,CTATGGAG,-0.0464
15,GCAGATCC,0.0102
16,ATATTAAG,0.0834
17,GAACCAAC,0.00249
18,ATTATCGG,-0.0264
19,TATTTCGA,0.293
20,AGACTGTC,-0.163
21,AAAGTATA,0.235
22,ACTTTATA,0.259
23,CTACATAA,-0.0287
24,CATGCGCA,0.0286
25,ATTGAAAG,0.143

row,Sequence,PBM E-score
1,ATACTTAC,0.0503
2,ACGGCAAT,0.285
3,ACCCCTCT,-0.251
4,AGTCGACC,-0.0691
5,AATATGTG,0.273
6,CCATTTTA,0.222
7,ATACGTAC,0.0322
8,AAAACTAT,0.182
9,ATGGCAAT,0.0617
10,AAAATCAA,0.19
11,CTTTTGTC,0.0462
12,ACCCTGTA,0.00489
13,GAGGGATC,-0.253
14,TACCCAAA,0.0436
15,ACCACCAC,-0.00648
16,ACGAATAT,0.212
17,ACGTAGTC,-0.262
18,AAATGTAA,0.227
19,AATCAACA,0.304
20,TCCATCCA,-0.0216
21,ACAATTCC,0.0667
22,AACTTTTC,0.0947
23,GGATCCAC,-0.0381
24,ACTATTAG,0.136
25,ACTACGTC,-0.0702

# — the supplement of paper PMC3334620
